Measured values reported in PubChem BioAssay (NCATS).
Results filed as inconclusive are left out. Activity calls are given as the source filed them. Unless noted, the call rests on the fitted dose curve; in most records, active means well fitted curve in the direction sought with a large enough effect; inconclusive means small, poorly fitted or top-dose-only effect, or another doubt; inactive means no such curve, though single readings can be large; an effect the other way counts as inactive or inconclusive.

Experiments:
[1] = qHTS to identify inhibitors of the type 1 interferon - major histocompatibility complex class I in skeletal muscle: primary screen against the NCATS Pharmaceutical Collection (AID 1347407);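 further: luminescence of HiBiT knocked into endogenous HLA-B as interferon-induced MHC class I level; on the % scale 0 is the no-effect control and ±100 the full control effect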
Method in brief: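 Luminescence from HiBiT-tagged endogenous HLA-B*08:01 served as the read-out of IFN-beta-induced MHC class I in CRISPR-engineered C25cl48 myoblasts. Cells received 4 ng/ml IFN-beta plus compound (high final 46 uM, […]) for 24 h.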

[2] = target: Protein phosphatase 1D (Homo sapiens) (UniProt O15297); assay: RapidFire Mass Spectrometry qHTS Assay for Modulators of WT P53-Induced Phosphatase 1 (WIP1) (AID 1347424);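 further: amount of dephosphorylated VEPPL-S-QETFS peptide product formed by WIP1; series mostly up to about 63 µM; plate controls were DMSO wells for no effect and GSK830371 inhibitor control at 10 µM for full effect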
Sequence of Protein phosphatase 1D (Homo sapiens) (O15297 whole entry, looked up): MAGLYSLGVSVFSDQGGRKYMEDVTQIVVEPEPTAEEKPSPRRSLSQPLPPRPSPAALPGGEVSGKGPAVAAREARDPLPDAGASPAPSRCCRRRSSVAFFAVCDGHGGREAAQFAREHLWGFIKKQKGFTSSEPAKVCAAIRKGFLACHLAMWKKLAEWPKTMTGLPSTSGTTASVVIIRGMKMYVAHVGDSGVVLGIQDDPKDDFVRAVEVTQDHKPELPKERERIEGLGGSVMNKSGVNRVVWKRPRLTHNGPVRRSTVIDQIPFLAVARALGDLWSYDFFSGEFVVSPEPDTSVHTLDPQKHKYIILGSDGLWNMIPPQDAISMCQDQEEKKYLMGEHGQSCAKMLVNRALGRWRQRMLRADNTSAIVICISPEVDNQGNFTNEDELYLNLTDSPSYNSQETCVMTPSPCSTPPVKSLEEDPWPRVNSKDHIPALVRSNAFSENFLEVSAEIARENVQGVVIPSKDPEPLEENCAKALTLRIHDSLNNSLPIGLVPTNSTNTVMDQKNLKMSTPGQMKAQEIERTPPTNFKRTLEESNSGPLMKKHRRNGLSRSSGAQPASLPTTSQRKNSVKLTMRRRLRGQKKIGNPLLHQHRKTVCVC
Method in brief: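 RapidFire mass spectrometry measured dephosphorylated peptide after 5 min room-temperature reaction of 2 uM VEPPL-pS-QETFS with 10 nM WIP1 (50 mM Tris-HCl pH 7.5, 30 mM MgCl2, 0.1 mM EGTA, BSA), following 1 hr compound preincubation; 1 uM isotope-labelled product standard.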

[3] = target: Protein phosphatase 1D (Homo sapiens) (UniProt O15297); assay: Rhodamine-PBP qHTS Assay for Modulators of WT P53-Induced Phosphatase 1 (WIP1) (AID 1347425); further: % of control where 0% means no effect
Method in brief: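 5 nM WIP1 + 10 uM Rh-PBP, 50 mM Tris pH 7.5, 30 mM MgCl2, 1 mM TCEP, 0.1 mM EGTA, BSA; cpds pinned, 1 hr RT; + 10 uM phosphopeptide; fluorescence 1-min reads x 11 min; delta = f1 - f0.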

[4] = Primary qHTS for inhibitors of La Crosse Virus (LACV) - induced cell death in SH-SY5Y cells (AID 1508616);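 further: top concentration of the series differs between compounds; 0% = infected DMSO wells and 100% = uninfected DMSO wells; higher means more rescue of cells from virus-induced death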
Method in brief: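 Rescue of virus-induced death was read as ATPLite luminescence after 6 days at 37C, scaled between DMSO wells with LACV and without virus. Cells were SH-SY5Y, 6000/well, infected at 0.01 MOI after compound addition.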

[5] = target: Calcium and integrin-binding protein 1 (Homo sapiens) (UniProt Q99828); assay: Primary qHTS for Identification of Calcium Integrin Binding Protein 1 (CIB1) Competitor (AID 1508620);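 further: GST tagged CIB1 binding a fluorescein labelled alphaIIb integrin peptide tracer; top concentration of the series differs between compounds; on the % scale 0 is the no-effect control and ±100 the full control effect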
Sequence of Calcium and integrin-binding protein 1 (Homo sapiens) (Q99828 whole entry, looked up): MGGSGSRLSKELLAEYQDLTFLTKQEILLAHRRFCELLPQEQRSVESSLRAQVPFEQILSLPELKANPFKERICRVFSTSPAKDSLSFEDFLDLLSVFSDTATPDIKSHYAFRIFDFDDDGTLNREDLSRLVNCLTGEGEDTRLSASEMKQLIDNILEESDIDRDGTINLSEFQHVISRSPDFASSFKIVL
Method in brief: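 CIB1-GST (1 uM final) and compound incubated 15 min at room temperature before adding FITC-alphaIIb peptide tracer (100 nM final). Competition for binding read by fluorescence polarization (ex 480, em 540) after another 15 min at room temperature.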

[6] = Primary qHTS for small molecule stabilizers of the endoplasmic reticulum resident proteome: Secreted ER Calcium Modulated Protein (SERCaMP) assay (AID 1508630); further: on the % scale 0 is the no-effect control and ±100 the full control effect
Method in brief: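 The SH-SY5Y reporter protocol was run at 3 concentrations up to 38.3 uM (primary) or 11 concentrations (follow-up): 16 h compound, 100 nM thapsigargin for 4 h, then extracellular luciferase luminescence.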

[7] = A High-Content qHTS Against Drug Library for the Identification of Small Molecules that Inhibit DYT1 Early Onset Primary Dystonia-Associated Cell Pathology (AID 1645839; calls by dose curve; further: series mostly up to about 46 µM)
Method in brief: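 High-content imaging quantified EGFP-TorsinA mislocalization in HEK293-derived cells inducibly expressing DYT1 mutant torsinA, after 48 h exposure to compound given together with tetracycline induction. Cell count served as a toxicity channel alongside %pathology.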

[8] = target: Cytochrome P450 2D6 (Homo sapiens) (UniProt P10635); assay: Cytochrome P450 family 2 subfamily D member 6 (CYP2D6) small molecule antagonists: luciferase biochemical (cell-free) qHTS assay (AID 1645840; active means well fitted curve in the direction sought with a large enough effect in the repeat runs; an effect the other way counts as inactive or inconclusive; further: nearly all actives have a fitted effect of over 55% in size; further: potency means the concentration at half of the fitted maximal effect; on activity change, negative = inhibition: series mostly up to about 57 µM; on the % scale 0 is the no-effect control and ±100 the full control effect)
Sequence of Cytochrome P450 2D6 (Homo sapiens) (P10635 whole entry, looked up): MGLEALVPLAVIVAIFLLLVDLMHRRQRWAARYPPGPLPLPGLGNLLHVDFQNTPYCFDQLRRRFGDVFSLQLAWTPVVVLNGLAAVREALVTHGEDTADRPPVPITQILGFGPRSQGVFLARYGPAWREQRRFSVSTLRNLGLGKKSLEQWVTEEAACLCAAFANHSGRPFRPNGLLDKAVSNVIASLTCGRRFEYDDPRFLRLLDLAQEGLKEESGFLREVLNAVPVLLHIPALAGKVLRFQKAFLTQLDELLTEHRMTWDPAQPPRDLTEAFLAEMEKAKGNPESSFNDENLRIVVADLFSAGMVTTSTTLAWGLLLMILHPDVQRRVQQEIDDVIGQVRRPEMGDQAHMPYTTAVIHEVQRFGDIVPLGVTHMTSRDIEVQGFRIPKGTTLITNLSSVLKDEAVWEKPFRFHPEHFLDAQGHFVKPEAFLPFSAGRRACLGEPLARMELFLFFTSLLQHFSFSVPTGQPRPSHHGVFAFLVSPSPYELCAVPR
Method in brief: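 P450-Glo CYP2D6 system: proluciferin substrate converted by enzyme to luciferin, read by luminescence proportional to activity. Enzyme-substrate mix with compound 10 min at room temperature, then NADPH regeneration 1 h before detection reagent.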

[9] = target: Cytochrome P450 2C9 (Homo sapiens) (UniProt P11712); assay: Cytochrome P450 family 2 subfamily C member 9 (CYP2C9) small molecule antagonists: luciferase biochemical (cell-free) qHTS assay (AID 1645842; active means well fitted curve in the direction sought with a large enough effect in the repeat runs; an effect the other way counts as inactive or inconclusive; further: nearly all actives have a fitted effect of over 55% in size; further: potency means the concentration at half of the fitted maximal effect)
Sequence of Cytochrome P450 2C9 (Homo sapiens) (P11712 whole entry, looked up): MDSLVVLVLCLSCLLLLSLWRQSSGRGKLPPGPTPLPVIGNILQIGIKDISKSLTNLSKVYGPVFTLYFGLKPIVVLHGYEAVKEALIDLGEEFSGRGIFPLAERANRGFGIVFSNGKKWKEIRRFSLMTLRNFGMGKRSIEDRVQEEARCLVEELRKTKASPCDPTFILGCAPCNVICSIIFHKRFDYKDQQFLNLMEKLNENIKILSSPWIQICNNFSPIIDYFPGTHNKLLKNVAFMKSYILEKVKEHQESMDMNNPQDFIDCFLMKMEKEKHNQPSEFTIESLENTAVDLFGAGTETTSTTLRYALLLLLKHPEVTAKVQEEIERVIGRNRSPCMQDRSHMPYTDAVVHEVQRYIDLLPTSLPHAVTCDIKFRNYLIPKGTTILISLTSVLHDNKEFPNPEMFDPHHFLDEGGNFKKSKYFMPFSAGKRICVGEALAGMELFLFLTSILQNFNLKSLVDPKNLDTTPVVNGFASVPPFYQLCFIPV
Method in brief: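 P450-Glo CYP2C9 system: proluciferin substrate with enzyme in mix containing 0.4% BSA, 10 min at room temperature, then NADPH regeneration solution added and incubated 1 h at 37C. Detection reagent stopped reaction; luminescence read after 20 min as RLU.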

[10] = Primary qHTS for inhibitors of nuclear receptor binding SET domain protein 2 (NSD2) in an isogenic RCH-ACV NSD2 p.E1099K mutant (9B) (AID 1645876); further: nearly all actives have a fitted effect of over 70% in size
[11] = Primary qHTS for inhibitors of nuclear receptor binding SET domain protein 2 (NSD2) in an RCH-ACV wild type WT cells (2C) (AID 1645877); further: nearly all actives have a fitted effect of over 70% in size

O=C(Cn1ccnc1[N+](=O)[O-])NCCO
inactive: outcome [1] | outcome [2] | outcome [3] | outcome [4] | outcome [5] | outcome [6] | Potency [7] | Potency [8] | Potency [9] | Potency [10] | Potency [11]

O=C(NCCCN1CCOCC1)c1ccc(Cl)cc1
active: Potency [8] 2.72 µM
inactive: outcome [1] | outcome [2] | outcome [3] | outcome [4] | outcome [5] | outcome [6] | Potency [7] | Potency [9] | Potency [10] | Potency [11]

CC[C@]12CCCN3CCc4c(n(c5ccccc45)[C@@](O)(C(=O)OC)C1)[C@@H]32
active: Potency [8] 11 µM
inactive: outcome [1] | outcome [2] | outcome [3] | outcome [4] | outcome [5] | outcome [6] | Potency [7] | Potency [9] | Potency [10] | Potency [11]

CC(CSC(=O)c1ccccc1)C(=O)N1C[C@@H](Sc2ccccc2)C[C@H]1C(=O)O (stereo partly specified)
inactive: outcome [1] | outcome [2] | outcome [3] | outcome [4] | outcome [5] | outcome [6] | Potency [7] | Potency [8] | Potency [9] | Potency [10]

CCOC(=O)c1cccnc1
inactive: outcome [1] | outcome [2] | outcome [3] | outcome [4] | outcome [5] | outcome [6] | Potency [7] | Potency [8] | Potency [9] | Potency [10] | Potency [11]

CC[C@H](C)[C@H](N)C(=O)O
inactive: outcome [1] | outcome [2] | outcome [3] | outcome [4] | outcome [5] | outcome [6] | Potency [7] | Potency [8] | Potency [9] | Potency [10] | Potency [11]

CC(C)(C)NCC(O)COc1cccc2c1CCC(=O)N2 (stereo unspecified)
inactive: outcome [1] | outcome [2] | outcome [3] | outcome [4] | outcome [5] | outcome [6] | Potency [7] | Potency [8] | Potency [9] | Potency [10] | Potency [11]

CN/C(=C\[N+](=O)[O-])NCCSCc1csc(CN(C)C)n1
inactive: outcome [1] | outcome [2] | outcome [3] | outcome [4] | outcome [5] | outcome [6] | Potency [7] | Potency [8] | Potency [9] | Potency [10] | Potency [11]

Cc1cccc(C(=O)O)c1O
inactive: outcome [1] | outcome [2] | outcome [3] | outcome [4] | outcome [5] | outcome [6] | Potency [7] | Potency [8] | Potency [9] | Potency [10] | Potency [11]

CC(C)(C)C(=O)OCOC(=O)[C@@H]1N2C(=O)[C@@H](NC(=O)[C@H](N)c3ccccc3)[C@H]2SC1(C)C
inactive: outcome [1] | outcome [2] | outcome [3] | outcome [4] | outcome [5] | outcome [6] | Potency [7] | Potency [8] | Potency [10]

CC(=O)OC[C@H]1O[C@@](COC(C)=O)(O[C@H]2O[C@H](COC(C)=O)[C@@H](OC(C)=O)[C@H](OC(C)=O)[C@H]2OC(C)=O)[C@@H](OC(C)=O)[C@@H]1OC(C)=O
inactive: outcome [1] | outcome [2] | outcome [3] | outcome [4] | outcome [5] | outcome [6] | Potency [7] | Potency [8] | Potency [10]

COCC(=O)Nc1c(I)c(C(=O)NCC(O)CO)c(I)c(C(=O)N(C)CC(O)CO)c1I (stereo unspecified)
inactive: outcome [1] | outcome [2] | outcome [3] | outcome [4] | outcome [5] | outcome [6] | Potency [7] | Potency [8] | Potency [9] | Potency [10] | Potency [11]

CNCc1ccccc1
active: Potency [8] 11 µM
inactive: outcome [1] | outcome [2] | outcome [3] | outcome [4] | outcome [5] | outcome [6] | Potency [7] | Potency [9] | Potency [10]

C=CCSCC1Nc2cc(Cl)c(S(N)(=O)=O)cc2S(=O)(=O)N1 (stereo unspecified)
active: Potency [9] 8.49 µM
inactive: outcome [1] | outcome [2] | outcome [3] | outcome [4] | outcome [5] | outcome [6] | Potency [7] | Potency [8] | Potency [10] | Potency [11]

O[C@@H]1CO[C@H]2[C@@H]1OC[C@@H]2O
inactive: outcome [1] | outcome [2] | outcome [3] | outcome [4] | outcome [5] | outcome [6] | Potency [7] | Potency [8] | Potency [10]

COc1cc(O)cc(O)c1
inactive: outcome [1] | outcome [2] | outcome [3] | outcome [4] | outcome [5] | outcome [6] | Potency [7] | Potency [8] | Potency [9] | Potency [10] | Potency [11]

CCCCCC(N)=O
inactive: outcome [1] | outcome [2] | outcome [3] | outcome [4] | outcome [5] | outcome [6] | Potency [7] | Potency [8] | Potency [10] | Potency [11]

CC1CCc2cc(F)cc3c(=O)c(C(=O)O)cn1c23 (stereo unspecified)
inactive: outcome [1] | outcome [2] | outcome [3] | outcome [4] | outcome [5] | outcome [6] | % pathology change, negative = correction [7] -13.4% [at 9.22 µM] | Potency [8] | Potency [9] | Potency [10] | Potency [11]

Cc1ccc(S(=O)(=O)NC(=O)NC2CCCCCCC2)cc1
inactive: outcome [1] | outcome [2] | outcome [3] | outcome [4] | outcome [5] | outcome [6] | Potency [7] | Potency [8] | Potency [10] | Potency [11]
active: Potency [9] 17.4 µM

Nc1ncnc2c1ncn2[C@@H]1O[C@H](COP(=O)(O)O)[C@@H](O)[C@H]1O
inactive: outcome [1] | outcome [2] | outcome [3] | outcome [4] | outcome [5] | outcome [6] | Potency [7] | Potency [8] | Potency [9] | Potency [10]

CCCCCCCCCCOc1cc2c(=O)c(C(=O)OCC)c[nH]c2cc1OCC
inactive: activity change, negative = inhibition [1] 0.347% [at 3.83 µM] | activity change, negative = inhibition [2] 14.2% [at 6.17 µM] | activity change, negative = inhibition [3] 9.27% [at 4.81 µM] | activity change [4] 5.38% [at 0.431 µM] | activity change, negative = inhibition [5] 6.25% [at 12.4 µM] | activity change, negative = inhibition [6] 2.46% [at 3.88 µM] | % pathology change, negative = correction [7] 23.7% [at 4.63 µM] | activity change, negative = inhibition [8] 3.17% [at 4.83 µM] | activity change, negative = inhibition [9] 5.88% [at 4.83 µM] | outcome [10] inactive [at 4.96 µM] | activity change, negative = cell killing [11] 4.45% [at 4.96 µM]
